According to PubChem BioAssay AID686979 (National Center for Advancing Translational Sciences (NCATS), 2013):
Where “and” joins values, the source holds several entries; their conditions need not be identical. Identical values can stand only once. The campaign covered roughly 420,000 compounds. About 50,000 (12%) were called active. A call without a number means that no potency is given here. Roughly 26% stayed inconclusive and do not appear here. Calls follow the shape of the dose curve; as a rule, active = well fitted inhibition curve with a large enough effect; inconclusive = small, poorly fitted or top-dose-only effect; inactive = flat fitted curve, though single readings scatter. This excerpt belongs to a sample that is enriched for actives. More than one record can exist for a structure, and the calls need not agree.
Potency is read from the fitted curve at half-maximal effect.

Experiment: qHTS for Inhibitors of human tyrosyl-DNA phosphodiesterase 1 (TDP1): qHTS in cells in presence of CPT; also: nearly all actives have a fitted effect of over 55% in size
Conditions: chicken DT40 Tdp1-/-;hTDP1 cells + 20 nM CPT, ATP luminescence, 48 h; series mostly up to 46.2 µM
Summary of the method: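 Chicken DT40 Tdp1-/- cells complemented with human TDP1, 400 cells/well, exposed to compounds plus 20 nM camptothecin for at least 48 h at 37 C; viability read as ATP content by CellTiter-Glo luminescence.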
With `C=CCOC(=O)C1=C(C)NC(SCC(=O)OCC)=C(C#N)C1c1ccc(C)cc1` (centres undefined) the Potency was “inactive”.
With `Cc1cc(C(=O)N/N=C\C(Br)=C\c2ccccc2)c(C)o1` the Potency was 8.2 µM (active).
For `CCOc1ncccc1C(=O)OCC(=O)c1c[nH]c2ccccc12`, the Potency was “inactive”.
For `Cc1cc(Cl)ccc1C(=O)C1CCCN(C(=O)c2ccc3c(c2)OCO3)C1` (centres undefined), the Potency was 10.3 µM (active).
In the case of `COc1ccc(CNS(=O)(=O)c2ccc(NC(=O)N3CCCCC3)cc2)cc1`, the Potency is reported as 18.4 µM (active).
With `FC(F)(F)c1cc(-c2ccco2)nc(N2CCOCC2)n1` the Potency was “inactive”.
For `CN1C(=O)[C@H]2[C@@H](C3CC3)N3C(=O)CN(Cc4ccccc4)C(=O)[C@@]3(C)[C@H]2C1=O`, the Potency was “inactive”.
With `CC1CCN(S(=O)(=O)c2ccc3ncn(CC(=O)N(C)C4CCCCC4)c(=O)c3c2)CC1` the Potency was “inactive”.
In the case of `Cc1ccc(-n2ncc3c(=O)n(Cc4cccc(C(F)(F)F)c4)cnc32)cc1C`, the Potency is reported as “inactive”.
For `FC(F)(F)c1ccccc1-c1nc(-n2ccnc2)c2ccccc2n1`, the Potency was “inactive”.
In the case of `Cc1ccccc1NC(=O)Cc1nnc(SCC(=O)N2CCN(c3ccccc3)CC2)n1C`, the Potency is reported as “inactive”.
With `Cc1ccc2c(c1)C1CN(C)CCC1N2C(=S)Nc1ccc(OC(F)F)cc1` (centres undefined) the Potency was “inactive”.
In the case of `O=C(Nc1ccc(Cl)cc1)c1csc([C@@H]2O[C@H](CO)[C@H](O)[C@H](O)[C@H]2O)n1`, the Potency is reported as “inactive”.
For `COc1cc(C2/C(=C(\O)c3ccc4c(c3)CC(C)O4)C(=O)C(=O)N2c2nnc(C)s2)cc(OC)c1OC` (centres undefined), the Potency was “inactive”.
In the case of `C=CCN1CCN(c2ccncc2S(=O)(=O)N2CCN(C)CC2)CC1`, the Potency is reported as “inactive”.
In the case of `CCn1c(SCC(=O)Nc2ccc3c(c2)OCCO3)nnc1-c1ccncc1`, the Potency is reported as “inactive”.
With `CCCN1C(=O)C(Cc2nc3ccccc3c(=O)n2-c2ccccc2)c2cc(C)ccc21` (centres undefined) the Potency was “inactive and 16.4 µM (active)”.
With `OCCC1CN(Cc2ccc3nsnc3c2)CCN1C1CCCC1` (centres undefined) the Potency was “inactive”.
In the case of `CC(=O)C1=C(C)NC(=O)NC1c1ccc2c(c1)OCO2` (centres undefined), the Potency is reported as “inactive”.
In the case of `COc1cc(C(=O)NCC2(c3ccccc3)CCCC2)ccc1OC(C)C`, the Potency is reported as 20.6 µM (active).
With `Cn1c(N)cc(=O)n(C)c1=S` the Potency was “inactive”.
With `COc1ccc(-n2c(-c3ccc(Cl)cc3)n[nH]c2=S)c(OC)c1` the Potency was “inactive”.
In the case of `COc1ccc(CN2[C@@H](CC(=O)O)c3cc(F)ccc3S2(=O)=O)cc1`, the Potency is reported as “inactive”.
With `O=C(Nc1ccc(Cl)c(Cl)c1)N1CC=C(c2ccccc2)CC1` the Potency was 23.1 µM (active).
For `CCCCOCCCNC(=O)C[C@@H]1C[C@@]2(C(=O)OCC)CCCC=C2N(CCC2=CCCCC2)C1=O`, the Potency was 13 µM (active).
With `CN(Cc1ccco1)S(=O)(=O)c1nnc(NC(=O)c2ccccc2)s1` the Potency was “inactive”.
With `Cc1ccc(C(=O)NCCN2CCOCC2)cc1C` the Potency was “inactive”.
In the case of `Cc1nc(NC(=O)c2ccc3c(c2)OCCO3)ccc1Br`, the Potency is reported as “inactive”.
For `COc1ccc(NC(=O)Nc2cccc(-c3noc(C)n3)c2)cc1`, the Potency was “inactive”.
With `CC(C)=CCC/C(C)=C/CC/C(C)=C/CC/C(C)=C/CO` the Potency was “inactive”.
With `C#CCCOC(=O)N1C2=NC(C(=O)OC)=C(C(=O)OC)[C@@H]3N(C)c4ccc(OC)cc4[C@]23C[C@H]1C(=O)OC` the Potency was “inactive”.
In the case of `CN(NC(=O)C1CC(=O)N(c2ccccc2)C1)C1=NS(=O)(=O)c2ccccc21` (centres undefined), the Potency is reported as “inactive”.
For `Cn1c(CNC(=O)c2ccccc2F)nnc1SCc1ccc(F)cc1`, the Potency was “inactive”.
In the case of `Cc1nn(Cc2ccccc2)c(C)c1CNC(=O)c1ccc(F)c(S(=O)(=O)N2CCOCC2)c1`, the Potency is reported as “inactive”.
With `O=C(Nc1cc(C(F)(F)F)ccc1Cl)c1nc2ccccc2nc1N1CCCCC1` the Potency was “inactive”.
With `Cc1nnc(SCC(=O)Nc2ncc3c(n2)CC(C)(C)CC3=O)s1` the Potency was “inactive”.
For `Cc1ccc2c(c1)C1C[N+](C)(CC(=O)c3ccccc3)CCC1N2C(=O)c1ccccc1Cl` (centres undefined), the Potency was “inactive”.
With `O=S(=O)(c1ccccc1)c1nc(Cc2ccccc2)oc1N1CCOCC1` the Potency was “inactive”.
In the case of `CCCCCCCC(=O)OC(CN1CCCCCC1)CN1CCCC1=O` (centres undefined), the Potency is reported as “inactive”.
For `CN(C)S(=O)(=O)c1ccc(N2CCCC2)c(C(=O)Nc2cccc(F)c2)c1`, the Potency was “inactive”.
With `COc1ccc(OCC(=O)NCCS(=O)(=O)N2CCN(c3ccc(F)cc3)CC2)cc1` the Potency was “inactive”.
With `COc1ccc(-c2noc(-c3ccc(N4CCN(c5ccccc5)CC4)c([N+](=O)[O-])c3)n2)cc1OC` the Potency was 23.1 µM (active).
With `Cc1cc(C(=O)COc2ccccc2Cl)c(C)n1C1CC1` the Potency was 13 µM (active).
With `CNc1cc(-c2c(C)noc2C)ncn1` the Potency was 13 µM (active).
With `COc1cc(C(=O)N[C@@H](C)C(=O)NCc2ccco2)cc(OC)c1OC` the Potency was “inactive”.
In the case of `COCCNc1cc(-c2c(C)noc2C)ncn1`, the Potency is reported as “inactive”.
For `Cc1cccc(C(=O)Nc2ccc(C(=O)N/N=C/c3cccc(C)n3)cc2)c1`, the Potency was “inactive”.
With `N#Cc1cccc(-c2nc3cnc(N4CCNCC4)nc3n(C3CC3)c2=O)c1` the Potency was 5.17 µM (active).
With `CC(=O)N1CCN(C(=O)Nc2cccc(C(F)(F)F)c2)CC1` the Potency was “inactive”.
For `COc1ccc(C(=O)Nc2onc3c2CCCC3)cc1`, the Potency was “inactive”.
For `CCC(=O)Nc1ccc(C(=O)N2CCN(C(=O)c3ccco3)CC2)cc1`, the Potency was “inactive”.
With `CCCn1c(=O)c2c(C(F)(F)F)cc(-c3cccs3)nc2n(CCC)c1=O` the Potency was “inactive”.
For `CCc1c(C)nc2cc(C)[nH]n2c1=O`, the Potency was “inactive”.
With `Cn1c(SCC(=O)c2ccccc2)ncc(C(=O)Nc2ccc(F)cc2)c1=O` the Potency was “inactive”.
With `COc1ccc(CCN2C(=O)N(c3cccc(OC)c3)C(=O)C2CC(=O)Nc2ccccc2)cc1` (centres undefined) the Potency was 18.4 µM (active).
With `CCc1ccc(-n2c(SCc3cc(=O)n4cc(Br)ccc4n3)nc3[nH]ncc3c2=O)cc1` the Potency was 23.1 µM (active).
With `O=c1oc2cc(O)ccc2cc1-c1ccc(F)cc1` the Potency was 20.6 µM (active).
For `O=C1c2ccccc2-c2ccccc2NC1O` (centres undefined), the Potency was “inactive”.
For `Cc1ccc(NC(=O)c2sccc2C)cc1[N+](=O)[O-]`, the Potency was “inactive”.
In the case of `COc1ccc(CCNC(=O)c2ccc3c(c2)nc(C)n3-c2ccc(Br)cc2)cc1OC`, the Potency is reported as 20.6 µM (active).
With `Nc1ncnc2c1ncn2[C@@H]1O[C@H](CNCc2cccn2-c2nccs2)[C@@H](O)[C@H]1O` the Potency was “inactive”.
In the case of `CCOC(=O)c1ccc(NC(=O)CCS(=O)(=O)c2ccc(C)cc2)cc1`, the Potency is reported as 18.4 µM (active).
In the case of `CCC(C)[C@H](NC(=O)N1c2ccccc2NC(=O)[C@@H]1C(C)C)C(=O)N[C@@H](Cc1ccccc1)C(=O)O` (some centres undefined), the Potency is reported as “inactive”.
In the case of `Cc1nc2ccccc2n1CC(O)c1ccccc1` (centres undefined), the Potency is reported as “inactive”.
In the case of `CO[C@@H]1[C@@H](OC(N)=O)[C@@H](O)C(Oc2ccc3c(O)c(NC(=O)c4ccc(O)c(CC=C(C)C)c4)c(=O)oc3c2C)OC1(C)C` (some centres undefined), the Potency is reported as “inactive”.
For `Cc1ccccc1OCC(=O)Nc1ccc(S(=O)(=O)N2CCOCC2)cc1`, the Potency was “inactive”.
With `COC(=O)c1ccc([C@@H](O)[C@H](C)C(=O)CC(=O)OC(C)(C)C)cc1` the Potency was “inactive”.
In the case of `Cc1ccc(N2CCN(C(=O)CCc3c(C)nc4c(c3C)c(=O)n(C)c(=O)n4C)CC2)c(C)c1`, the Potency is reported as “inactive”.
With `CCOc1ccc(C2C(C(=O)O)c3ccccc3C(=O)N2CCN2CCOCC2)cc1` (centres undefined) the Potency was “inactive”.
In the case of `NS(=O)(=O)c1ccc(CCNc2nc(C(F)(F)F)nc3ccccc23)cc1`, the Potency is reported as “inactive”.
For `COc1ccccc1CC(=O)NCCc1c[nH]c2ccccc12`, the Potency was “inactive”.
With `O=C(NCc1ccccc1)[C@H]1C[C@@H]1[C@H](NP(=O)(c1ccccc1)c1ccccc1)c1ccccc1` the Potency was 18.4 µM (active).
With `COc1ccc(CNC(=O)c2ccc(NS(=O)(=O)c3ccc4[nH]c(=O)[nH]c4c3)cc2)cc1OC` the Potency was “inactive”.
For `CN(C)C(=O)CCc1ccc2c3c([nH]c2c1)[C@]1(C)[C@@H](C(=O)N2CCOCC2)C[C@H](CC(=O)NCCc2ccccn2)C(=O)N1CC3`, the Potency was “inactive”.
For `Clc1ccc(Nc2ccc3ccccc3n2)cc1`, the Potency was “inactive”.
In the case of `O=C(NCc1ccncc1)C(=O)NCc1ccco1`, the Potency is reported as “inactive”.
For `Cc1cccc(-n2c(C)cc(/C=N\NC(=O)c3cccs3)c2C)c1`, the Potency was 18.4 µM (active).
For `O=C(Nc1ccccn1)C1CCN(S(=O)(=O)c2ccccc2)CC1`, the Potency was “inactive”.
For `Cc1ccc(S(=O)(=O)N2CCOCC2)cc1C(=O)OC1CCCCC1=O` (centres undefined), the Potency was “inactive”.
For `O=C(NN1C(=O)C2C3C=CC(C3)C2C1=O)c1ccco1` (centres undefined), the Potency was “inactive”.
For `CCOC(=O)c1ccccc1CN1C(=O)c2ccccc2S1(=O)=O`, the Potency was “inactive”.
With `COc1ccc2c(c1)SC(C)CC2=O` (centres undefined) the Potency was “inactive”.
In the case of `Cc1c(NC(=O)CSc2nnnn2-c2ccc(C(=O)O)cc2)c(=O)n(-c2ccccc2)n1C`, the Potency is reported as “inactive”.
With `CCOC(=O)C1(Cc2cccc(OC)c2)CCCN(S(=O)(=O)c2cccnc2)C1` (centres undefined) the Potency was “inactive”.
In the case of `CC(C)c1ccc(C(=O)NCCCc2ccccc2)cc1`, the Potency is reported as “inactive”.
For `O=C(CC1CCCCC1)NCc1ccco1`, the Potency was “inactive”.
With `NS(=O)(=O)c1ccc(NC(=O)/C=C/c2ccccc2Cl)cc1` the Potency was “inactive”.
For `CCCCCCCC/C=C\CCCCCCCC(=O)OC[C@H](CO)OC(C)=O`, the activity change, negative = growth inhibition was 0.476% [at 4.12 µM] (inactive).
For `Fc1ccc(CN2CCc3nc(Nc4ccccc4)ncc3C2)cc1F`, the Potency was 11.6 µM (active).
For `COc1cc(-c2nnc(NC(=O)CS(=O)(=O)c3ccc(Cl)cc3)o2)cc(OC)c1OC`, the Potency was “inactive”.
With `CCOC(=O)Nc1ccc(NC(=O)OCC)cc1` the Potency was “inactive”.
In the case of `CNC[C@H]1Oc2c(NC(=O)C3CCCCC3)cccc2C(=O)N([C@H](C)CO)C[C@@H]1C`, the Potency is reported as “inactive”.
In the case of `CCOC(=O)c1cc2c(nc1NC(=S)Nc1ccccc1)CC(C)(CC)OC2` (centres undefined), the Potency is reported as “inactive”.
With `Cc1cc2nnc(SCC(=O)N3CCN(c4ccccc4)CC3)n2c(N)n1` the Potency was “inactive”.
For `O=C1C(Cc2ccc(O)cc2)NC(=S)N1Cc1ccccc1` (centres undefined), the Potency was “inactive”.
In the case of `C=C1O[C@@](CO)(n2cnc3c(N)ncnc32)[C@H](O)[C@@H]1O`, the Potency is reported as “inactive”.
With `C=CCOc1ccc(/C=C/C(=O)OCC(=O)NC2CCCCCC2)cc1` the Potency was “inactive”.
With `CCCc1cc(=O)[nH]c(SCC(=O)N2CCN(S(=O)(=O)c3ccc(C)cc3C)CC2)n1` the Potency was “inactive”.
For `COc1ccccc1OCCCC(=O)Nc1ccc2c(c1)OCCO2`, the Potency was “inactive”.
